# What was measured:
# Assay in all cases: PBM binding z-score (relative to random genomic background probes); higher = stronger binding; sequences stand for … in GC…GCGATTGACAGCGTAGAATGAAGG
# [1] = tested on: PPARg:RXRa DBDmut IVT, anti-RXR (DBD mutation: RXRa K156A/R161A, NR concentration 270 nM, RXRa partner concentration 90 nM)
# Method in brief: (§1)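 The probes on custom Agilent 4×180K protein-binding microarrays were double-stranded, with 34-nt variable regions bearing direct-repeat seeds, single-nucleotide variants, half-site ablations and random human genomic background sequences. Incubation lasted 1 h with ligand-free nuclear receptor dimers in PBS pH 7.4, 2% milk, 0.02% Triton X-100, 1 mM DTT, 0.2 mg/mL BSA and 0.4 mg/ml salmon testes DNA. Antibodies against each partner (one per run) detected bound dimers, and fluorescence scans were regression-normalized. Binding z-scores take the random background probes as reference.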
# [2] = tested on: PPARg:RXRa IVT, anti-PPARg (NR concentration 270 nM, RXRa partner concentration 90 nM)
# Method in brief: as §1
# [3] = tested on: PPARg DBDmut:RXRa IVT, anti-PPARg (DBD mutation: PPARg1 K132A/R137A, NR concentration 270 nM, RXRa partner concentration 90 nM)
# Method in brief: as §1
# [4] = tested on: PPARg DBDmut IVT, anti-PPARg (DBD mutation: PPARg1 K132A/R137A, NR concentration 270 nM)
# Method in brief: as §1
# [5] = tested on: PPARg homodimer (NR concentration 180 nM)
# Method in brief: as §1
# [6] = tested on: PXR:RXRa (NR concentration 270 nM, RXRa partner concentration 90 nM)
# Method in brief: as §1
# [7] = tested on: PXR homodimer (NR concentration 270 nM)
# Method in brief: as §1
# [8] = tested on: RARa:RXR (NR concentration 270 nM, RXRa partner concentration 90 nM)
# Method in brief: as §1
# [9] = tested on: RARa homodimer (NR concentration 270 nM)
# Method in brief: as §1
# [10] = tested on: RARb:RXRa (NR concentration 270 nM, RXRa partner concentration 90 nM)
# Method in brief: as §1
# [11] = tested on: RARb homodimer (NR concentration 270 nM)
# Method in brief: as §1
# [12] = tested on: RARg:RXRa (NR concentration 270 nM, RXRa partner concentration 90 nM)
# Method in brief: as §1
# [13] = tested on: RARg homodimer (NR concentration 270 nM)
# Method in brief: as §1
# [14] = tested on: RXRa DBDmut IVT, anti-RXR (DBD mutation: RXRa K156A/R161A, NR concentration 90 nM)
# Method in brief: as §1
# [15] = tested on: RXRa homodimer (NR concentration 180 nM)
# Method in brief: as §1
# [16] = tested on: THRa:RXRa (NR concentration 90 nM, RXRa partner concentration 90 nM)
# Method in brief: as §1
# [17] = tested on: THRa homodimer (NR concentration 90 nM)
# Method in brief: as §1
# [18] = tested on: VDR homodimer (NR concentration 270 nM)
# Method in brief: as §1
Sequence,PBM binding z-score [1],PBM binding z-score [2],PBM binding z-score [3],PBM binding z-score [4],PBM binding z-score [5],PBM binding z-score [6],PBM binding z-score [7],PBM binding z-score [8],PBM binding z-score [9],PBM binding z-score [10],PBM binding z-score [11],PBM binding z-score [12],PBM binding z-score [13],PBM binding z-score [14],PBM binding z-score [15],PBM binding z-score [16],PBM binding z-score [17],PBM binding z-score [18]
GCTCGGAGGACAGGGTCAGAGCTTTGTCCGTAGA,-0.294,0.104,-1.35,-1.12,-0.0128,1.22,-0.77,2.28,-1.04,2.55,2.28,2.42,2.37,0.265,2.69,2.4,0.321,0.212
CCTTACGGGTCACTGGCAGGTTATAGCATTTGGA,2.85,3.68,0.22,1.16,3.67,4.02,0.0403,5.02,0.895,3.99,3.16,5.81,4.75,1.66,4.96,3.14,0.323,1.16
TCGAGTAGGTTAGGCGCATTCAGAATGGCGTCGA,1.8,0.832,-1.24,-1.21,-1.2,-0.58,-0.715,-0.497,-1.02,0.105,-0.314,-0.45,-0.527,-0.0106,-0.118,-0.415,-0.996,-0.809
CTCGAAAGGTCGGTTGAGGTGAGTATCCGGATAA,0.135,0.893,-0.0361,-0.258,1.02,2.98,-0.135,2.21,-0.322,3.18,2.38,2.82,2.94,0.858,2.31,5.01,1.34,0.136
CAAACTATGTCAAGAGGTCAAAGTCCGCTTCCCG,4.61,4.88,1.22,0.601,4.01,5.64,2.84,6.21,2.09,4.3,4.59,5.95,5.29,2.09,6.87,3.65,1.79,4.22
CCTGCTACGTCAATGGTCAGCTAAAGCAGCTCGC,0.218,-0.566,-1.15,-0.483,-0.41,-0.469,-0.413,-0.14,-0.629,0.0938,0.4,-0.424,-0.342,0.29,-0.492,-0.534,-0.374,-0.434
GCTGCTAGGTCAACTGATGGTCAGATAAAGCTCG,4.95,4.14,-0.121,0.186,2.79,1.8,-0.238,3.42,-0.022,4.22,3.52,5.33,5.41,1.79,3.01,2.9,1.07,0.346
